Assay outcomes: PubChem BioAssay, National Center for Advancing Translational Sciences (NCATS)
Sampled rows, rich in hits. Any-hit rate of the full collection: about 10%.
CtBP-E1A inh: inhibitors of CtBP/E1A interaction. activity change, % (no concentration beside the values). hit rate 0.49% among 340,000. AlphaScreen GST-E1A/His-CtBP binding, 1536-well; active compounds read low; in the data active means activity change below about -65%; inconclusive means mostly about -30% to -63%
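AlphaScreen with 125 nM GST-E1A and 125 nM His-CtBP (5X stocks) in Tris pH 8.0, 300 mM NaCl, BSA, Tween 20, TCEP. Compounds preincubated 2 h at 37 deg C, then glutathione donor/nickel acceptor beads added for 1 h at 37 deg C in dark.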
JMJD2A Tudor: JMJD2A Tudor domain (human) inhibition; hit rate 4.4% among 390,000; O75164; Potency, µM (highest dose often 114 µM), actives largely listed as inhibitors; AID 504339; AlphaScreen JMJD2A-Tudor / H3K4me3 peptide binding; further: nearly all actives have a fitted effect of over 50% in size
G9a block: blocks human histone lysine methyltransferase G9a. Potency, µM (series often up to 102 µM), hits mostly inhibitors. G9a H3K9 monomethylation, AlphaScreen, 2 h. hit rate 8.8% among 350,000; further: nearly all actives have a fitted effect of over 75% in size
Target sequence (Q96KQ7 913-1193 limits assumed): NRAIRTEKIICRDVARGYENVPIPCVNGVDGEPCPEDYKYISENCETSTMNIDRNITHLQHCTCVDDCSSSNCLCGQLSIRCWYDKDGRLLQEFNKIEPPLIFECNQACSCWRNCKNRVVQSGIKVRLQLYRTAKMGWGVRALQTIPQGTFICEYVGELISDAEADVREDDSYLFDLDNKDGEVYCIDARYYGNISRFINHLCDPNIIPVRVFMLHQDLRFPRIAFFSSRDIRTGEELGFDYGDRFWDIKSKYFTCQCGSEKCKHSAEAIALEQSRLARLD
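Using a bead-based AlphaScreen, monomethylated H3K9 product from 2 h room-temperature reactions (G9a 20 nM, peptide 500 nM, SAM 20 uM) was detected with 0.5 ug/mL rabbit anti-H3K9me1 antibody.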
Six1-Eya2 blk: inhibitors of human Six1/Eya2 interaction | Q15475+O00167 | AlphaScreen GST-Six1/His-Eya2 binding, biochemical; active compounds read low | activity change, % (concentration not given with the values) | hit rate 0.56% among 360,000 | AID 651725; in the data active means activity change below about -65%; inconclusive means mostly about -30% to -63%
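Six1/Eya2 binding was read as AlphaScreen signal after compounds were pinned into GST-Six1 plus His-tagged Eya2 (5X stock 250/500 nM) in pH 8.0 Tris/NaCl/TCEP buffer, beads added, then incubated 1 h, 37 C, dark.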
HP1b binding inh: inhibitors of HP1-beta chromodomain binding to methylated histone tails | AlphaScreen HP1-beta / biotin-H3K9me3 peptide binding | AID 540317 | hit rate 0.56% among 390,000 | Potency, µM (doses to about 114 µM), usual class: inhibitors; further: nearly all actives have a fitted effect of over 70% in size
Target sequence (P83916 whole entry, looked up): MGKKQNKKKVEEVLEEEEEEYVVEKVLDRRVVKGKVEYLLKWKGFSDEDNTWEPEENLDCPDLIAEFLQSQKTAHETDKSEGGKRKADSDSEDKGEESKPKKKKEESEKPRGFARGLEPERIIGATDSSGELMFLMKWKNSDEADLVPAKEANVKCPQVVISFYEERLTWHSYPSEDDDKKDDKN
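AlphaScreen: HP1-beta (50 nM) preformed 30 min with biotin-H3(1-18)K9me3 peptide (50 nM) in PBS pH 7.4, 0.01% Tween-20. Compound added for 30 min at RT, then streptavidin donor/nickel chelate acceptor beads (10 ug/mL) for 30 min.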
BAZ2B block: blocks human BAZ2B; Q9UIF8; AlphaScreen BAZ2B-H3K14Ac peptide displacement; Potency, µM (highest dose often 114 µM), usual class: inhibitors; hit rate 4.4% among 360,000; AID 504333; further: nearly all actives have a fitted effect of over 60% in size
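AlphaScreen displacement: compounds (up to 110uM) incubated 30 min at room temperature with a preformed 50 nM BAZ2B/50 nM biotinylated H3K14Ac peptide complex in PBS pH 7.4 with Tween-20. Donor and acceptor beads at 10 ug/mL final added, 20 min light-protected before reading.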
A number is an active result; ! = not confirmed by another sample; [ ] = another dose, or the depositor's remark. Unless noted, the call rests on the fitted dose curve; in most records, active means well fitted inhibition curve with a large enough effect; inconclusive means small, poorly fitted or top-dose-only effect; inactive means no such curve, though single readings can be large or run the other way.

`CCN(CC)S(=O)(=O)c1ccc2c(c1)N(CC(=O)NCCCN1CCN(c3ccc(OC)cc3)CC1)C(=O)CO2` gave JMJD2A Tudor inactive, G9a block inconclusive, HP1b binding inh inactive and BAZ2B block inactive.
Screening CS(=O)(=O)c1ccc(C(=O)Nc2nc(-c3ccco3)c(-c3ccco3)s2)cc1 returned CtBP-E1A inh inactive, JMJD2A Tudor inconclusive, G9a block 10µM, Six1-Eya2 blk inconclusive, HP1b binding inh 40µM and BAZ2B block 40µM.
Screening CCCc1[nH]c2ccc(C(=O)OC)cc2c1CCC returned JMJD2A Tudor inconclusive, G9a block inconclusive, Six1-Eya2 blk inactive, HP1b binding inh inactive and BAZ2B block inconclusive.
O=C1OCC(CO)(CO)N=C1NNc1cc(Cl)ccc1Cl was read as CtBP-E1A inh inactive, JMJD2A Tudor inactive, G9a block 50µM, Six1-Eya2 blk inactive, HP1b binding inh inactive and BAZ2B block inactive.
`NS(=O)(=O)c1ccc(CCNC(=O)CCc2nc3sc4c(c3c(=O)[nH]2)CCCC4)cc1` gave CtBP-E1A inh inactive, JMJD2A Tudor inactive, G9a block inconclusive, Six1-Eya2 blk inactive, HP1b binding inh inactive and BAZ2B block inactive.
For NC(=S)N/N=C/c1ncc(C(F)(F)F)cc1Cl the results were CtBP-E1A inh -85, JMJD2A Tudor inconclusive, G9a block inactive, Six1-Eya2 blk -85, HP1b binding inh inactive and BAZ2B block 50µM.
Screening CCC1(C)CN=C(c2ccccc2)NC1 (stereo not drawn) returned CtBP-E1A inh inactive, JMJD2A Tudor 35.5µM, Six1-Eya2 blk inactive and HP1b binding inh inactive.
For C/C(=N\NS(=O)(=O)c1ccc([N+](=O)[O-])cc1)c1ccc(NC(=O)c2ccco2)cc1 the results were CtBP-E1A inh inactive, JMJD2A Tudor inactive, G9a block 35.5µM, Six1-Eya2 blk inactive, HP1b binding inh inactive and BAZ2B block inactive.
Screening CC1CCCC2(C1)NC(=S)N(c1ccccc1)N2 (stereo not drawn) returned CtBP-E1A inh inactive, JMJD2A Tudor 79µM, G9a block inconclusive, Six1-Eya2 blk inactive, HP1b binding inh inactive and BAZ2B block inactive.
For Cc1ccc(S(=O)(=O)CCC(=O)Oc2ccc(-c3nnco3)cc2)cc1 the results were CtBP-E1A inh inactive, JMJD2A Tudor inactive, G9a block 20µM, Six1-Eya2 blk inactive, HP1b binding inh inactive and BAZ2B block inactive.
`CCc1cccc(C)c1NC(=O)C1CCN(S(=O)(=O)c2c(C)noc2/C=C/c2c(C)cc(C)cc2C)CC1` gave JMJD2A Tudor inactive, G9a block inactive, HP1b binding inh inconclusive and BAZ2B block inactive.
CSc1nc(-c2ccco2)nn1S(=O)(=O)c1ccc(C)cc1 was read as CtBP-E1A inh inactive, JMJD2A Tudor inactive, G9a block 40µM, Six1-Eya2 blk inactive, HP1b binding inh inactive and BAZ2B block inactive.
Screening O=C(CNc1ccc2ccccc2c1)N/N=C/c1ccncc1 returned CtBP-E1A inh inactive, JMJD2A Tudor inactive, G9a block 1.4µM, Six1-Eya2 blk inactive, HP1b binding inh inactive and BAZ2B block inactive.
Screening Cc1ccc(NC(=O)c2c(NC(=O)C(F)(F)F)sc3c2CCCCC3)cc1 returned JMJD2A Tudor inconclusive, G9a block inconclusive, HP1b binding inh inconclusive and BAZ2B block inactive.
For Cc1ccc(NC(=O)CCNS(=O)(=O)c2ccc3[nH]c(=O)oc3c2)cc1N(C)C the results were CtBP-E1A inh inactive, JMJD2A Tudor inactive, G9a block inactive, Six1-Eya2 blk inactive, HP1b binding inh inactive and BAZ2B block inactive.
Cn1c(/C=N/Nc2nc3ccccc3[nH]2)nc2ccccc21 was read as CtBP-E1A inh inactive, JMJD2A Tudor inconclusive, G9a block inactive, Six1-Eya2 blk inactive, HP1b binding inh inactive and BAZ2B block 32µM.
Screening CC(C)(C)OC(=O)N1CCC(c2c(C(=O)NCc3ccco3)cnn2-c2ccccc2Cl)CC1 returned JMJD2A Tudor inactive, G9a block inconclusive, HP1b binding inh inactive and BAZ2B block inactive.
COC(=O)Nc1sc2c(c1C(N)=O)CCCCCC2 was read as CtBP-E1A inh inactive, JMJD2A Tudor inconclusive, G9a block 3.55µM, Six1-Eya2 blk inactive, HP1b binding inh inactive and BAZ2B block inactive.
Screening Cc1cc(C)cc(NC(=O)c2nccnc2C(=O)O)c1 returned CtBP-E1A inh inactive, JMJD2A Tudor 79µM, G9a block 25µM, Six1-Eya2 blk inactive, HP1b binding inh inactive and BAZ2B block inconclusive.
`CCCCn1c(-c2ccc([N+](=O)[O-])cc2)n[nH]c1=S` gave CtBP-E1A inh inactive, JMJD2A Tudor 7.94µM, G9a block inconclusive, Six1-Eya2 blk inactive, HP1b binding inh inconclusive and BAZ2B block inactive.
O=C1/C(=C/c2ccc(O)cc2)SC(=S)N1CC1CCCO1 (stereo not drawn) was read as CtBP-E1A inh inactive, JMJD2A Tudor inconclusive, G9a block inconclusive, Six1-Eya2 blk inactive, HP1b binding inh inactive and BAZ2B block inconclusive.
Screening CC(OC(=O)c1cccs1)C(=O)NCCc1ccccc1 (stereo not drawn) returned CtBP-E1A inh inactive, JMJD2A Tudor inactive, G9a block inactive, Six1-Eya2 blk inactive, HP1b binding inh inactive and BAZ2B block inactive.
COc1cc2c(cc1OC)C(COc1ccc(F)cc1)N(C(=O)c1cccc(F)c1)CC2 (stereo not drawn) was read as JMJD2A Tudor inconclusive, G9a block inactive, HP1b binding inh inactive and BAZ2B block inactive.
`O=C(Cc1csc(NC(=O)Nc2ccc(Cl)cc2)n1)NC1CCCC1` gave CtBP-E1A inh inactive, JMJD2A Tudor inactive, G9a block inconclusive, Six1-Eya2 blk inactive, HP1b binding inh inactive and BAZ2B block inactive.
Screening CCN1/C(=C/C=C/C=C/C=C/c2sc3ccccc3[n+]2CC)Sc2ccccc21 returned CtBP-E1A inh inactive, JMJD2A Tudor 20µM, G9a block 22.4µM, Six1-Eya2 blk inactive, HP1b binding inh inconclusive and BAZ2B block 39.8µM.
CCN1CCN(c2ccc([N+](=O)[O-])c(Sc3nc4ccccc4[nH]3)c2)CC1 was read as CtBP-E1A inh inactive, JMJD2A Tudor inactive, G9a block 32µM, Six1-Eya2 blk inactive, HP1b binding inh inconclusive and BAZ2B block inactive.
`CCOC(=O)c1c(C)oc2ncnc(Nc3ccc(OC)c(OC)c3)c12` gave JMJD2A Tudor inactive, G9a block inactive, HP1b binding inh inactive and BAZ2B block inactive.
For CCOC(=O)CCCNC(=O)COC(=O)[C@@H]1CCCN1S(=O)(=O)c1ccc(Cl)cc1 the results were CtBP-E1A inh inactive, JMJD2A Tudor inactive, G9a block 50µM, Six1-Eya2 blk inactive, HP1b binding inh inactive and BAZ2B block inactive.
CC1(C)Oc2ccc3ccc(=O)oc3c2/C(=C/Nc2ccccc2)C1=O was read as CtBP-E1A inh inactive, JMJD2A Tudor inconclusive, G9a block 71µM, Six1-Eya2 blk inactive, HP1b binding inh inactive and BAZ2B block inconclusive.
`CN(C)CCC=C1c2ccccc2C=Cc2ccccc21` gave CtBP-E1A inh inactive, JMJD2A Tudor inactive, G9a block 14.1µM!, Six1-Eya2 blk inactive, HP1b binding inh inactive and BAZ2B block inactive.
For Cc1cc2cc(CNC(=S)NCc3ccccc3)ccc2n1C the results were CtBP-E1A inh inconclusive, JMJD2A Tudor 50µM, G9a block inconclusive, Six1-Eya2 blk inactive, HP1b binding inh inconclusive and BAZ2B block 25µM.
